# Experimental data from PubChem BioAssay.
# Calls of active or inactive are those of the source.
# What was measured:
# [1] = compound effects on lung adenocarcinoma cell viability – A549, calcein-AM fluorescence, 48 h, basal, profiling panel (AID 1162); settings: higher = more signal
# [2] = compound effects on differentiated 3T3-L1 adipocyte viability – cell-based, 3T3-L1 adipocytes, calcein-AM fluorescence, 48 h, basal, profiling panel (AID 1163); settings: 3T3-L1 adipocytes viability, higher = more signal
# [3] = compound effects on hepatocellular carcinoma cell viability – HepG2, calcein-AM fluorescence, 48 h, basal, profiling panel (AID 1164); settings: higher = more signal
# [4] = compound effects on multiple myeloma cell viability – MM1S, calcein-AM fluorescence, 48 h, basal, profiling panel (AID 1165); settings: higher = more signal;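 also: viability of MM1S multiple myeloma cells under basal unstimulated conditions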
# [5] = calcein-AM signal in unstimulated myeloma cells – cell-based, calcein-AM fluorescence, 48 h, PK04 Diversity Set, profiling panel (AID 1166); settings: RPMI8226 myeloma viability, higher = more signal;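 also: cells grown under basal conditions without added stimulus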
# [6] = JC-1 mitochondrial signal, unstimulated HepG2 cells – cell-based, JC-1 fluorescence, 24 h, 100 nL compound, profiling panel (AID 1167); settings: HepG2 mitochondrial potential, higher = more signal
# [7] = JC-1 mitochondrial signal, unstimulated adipocytes – cell-based, JC-1 fluorescence, 3T3-L1 adipocytes, 24 h, 100 nL compound, profiling panel (AID 1168); settings: JC-1 mitochondrial fluorescence, higher = more signal, called active from +8 up or from −8 down
# [8] = JC-1 mitochondrial signal, unstimulated myeloma cells – cell-based, JC-1 fluorescence, RPMI8226, 24 h, 100 nL compound, profiling panel (AID 1169); settings: JC-1 mitochondrial potential fluorescence, higher = more signal
# [9] = JC-1 mitochondrial signal, unstimulated MM1S myeloma – cell-based, JC-1 fluorescence, 24 h, 100 nL compound, profiling panel (AID 1170); settings: MM1S mitochondrial potential, higher = more signal
# [10] = resazurin metabolic signal in A549 cells – cell-based, resazurin fluorescence, 24 h, PK04 Diversity Set, profiling panel (AID 1171); settings: A549 viability, higher = more signal, called active from +8 up or from −8 down
# Also: test concentration not given here.
SMILES,z-score [1],z-score [2],z-score [3],z-score [4],z-score [5],z-score [6],z-score [7],z-score [8],z-score [9],z-score [10]
C=C[C@H](C)[C@@H](OC(=O)Nc1ccc(SC)cc1)c1ccc(O)c2ccccc12,-0.89,0.0148,-1.87,-2.68,-4.27,-3.23,-0.475 (inactive),-0.934,-1.59,-0.774 (inactive)
O=C1NC(=O)C2C1C=CC(C(O)c1ccc(-c3ccccc3)s1)N2Nc1ccc(Cl)cc1Cl (stereo not given),-1.95,-0.901,-2.13,-3.61,-3.05,-2.92,-1.08 (inactive),-0.983,-0.247,-1.65 (inactive)
NC(=O)[C@@]1(Cc2ccccc2)N=C(c2ccc(OCCCO)cc2)O[C@H]1c1ccccc1,-0.611,0.422,-0.373,-0.13,0.0044,-0.576,0.804 (inactive),-0.318,0.577,-0.0671 (inactive)
CC(C)[Si](C#CCCCC#N)(O[C@H](c1ccccc1)c1cn(Cc2cccc(Cl)c2)nn1)C(C)C,-1.13,-0.75,-0.626,-0.883,-4.19,6.65,-0.108 (inactive),-0.882,-1.56,0.268 (inactive)
COCCOC(=O)N1C(=O)[C@@]2(c3cc(C#CC4=CCCCC4)ccc31)[C@H](c1ccc(OCCO)cc1)N1[C@H](c3ccccc3)[C@H](c3ccccc3)OC(=O)[C@H]1[C@@H]2C(=O)N1CCc2cc(OC)c(OC)cc2C1,1.31,0.453,1.96,0.505,-0.0521,0.578,2.21 (inactive),-0.521,-0.935,-1.12 (inactive)
CC(C)[C@@H](C(=O)O)n1cc(C2(O)CCCCC2)nn1,0.566,1.51,-0.294,0.248,0.215,0.727,0.639 (inactive),-0.302,-0.394,0.194 (inactive)
COc1ccc([Si](C)(C)[C@H]2[C@H](CCO)O[C@@]3(C(=O)N(Cc4ccccc4)c4ccc(N5CCCCC5=O)cc43)[C@@H]2C)cc1,-0.0531,-0.627,-3.62,-2.03,-4.53,2,0.355 (inactive),-0.781,0.363,-2.68 (inactive)
COC(=O)c1c2oc(c1C(=O)OC)C(=O)N[C@@H](C(C)C)Cn1cc(nn1)C1(CCCCC1)NC(=O)N[C@H](CO)CC2,1.31,-0.32,0.0744,-0.11,0.823,1.62,0.024 (inactive),-0.159,0.3,1.15 (inactive)
COC(=O)[C@H](Cc1ccccc1)N[C@H](/C=C/C1CC1)[C@@H](O)Cc1ccccc1,-0.531,-0.451,0.021,0.18,0.732,1.46,0.792 (inactive),-0.52,-1.88,1.2 (inactive)
O=C(NC1CC1)[C@@H]1c2ccccc2C(=O)N(C2Cc3ccccc3C2)[C@H]1c1ccc(CO)cc1,0.201,0.526,0.116,0.62,-0.987,2.96,0.832 (inactive),0.0519,0.339,0.888 (inactive)
CC(=O)Nc1cc(Br)ccc1C(=O)NCc1ccccc1,-0.196,0.814,-0.0731,-0.0267,0.0237,-0.56,-0.907 (inactive),0.782,1.25,0.14 (inactive)
CC(C)N1CC=CC23O[C@@H]4C=CCOC(=O)[C@@H]4[C@H]2C(=O)N(CCCCCO)[C@@H]3C1=O (stereo not given in full),0.522,1.45,-1.25,1.01,0.512,-0.448,-0.709 (inactive),0.565,-0.41,0.0829 (inactive)
COCCOC(=O)N1C(=O)[C@@]2(c3cc(C#CCCO)ccc31)[C@H](c1ccc(OCCO)cc1)N1[C@H](c3ccccc3)[C@H](c3ccccc3)OC(=O)[C@H]1[C@@H]2C(N)=O,0.617,0.435,1.35,-0.109,-0.804,-0.72,-0.456 (inactive),-0.899,-0.0462,0.215 (inactive)
C=CC[C@@]1(C(=O)N2CCCCC2)N=C(c2ccc(OCCCO)cc2)O[C@@H]1c1ccccc1CN=[N+]=[N-],-0.933,0.952,0.192,-1.09,-3.66,1.47,-0.307 (inactive),-1.01,-0.18,-1.5 (inactive)
CO[C@H]1O[C@H](CO)[C@@H](OC(=O)Nc2ccccc2)[C@@H]2OC(=O)[C@@H](Cc3ccc4ccccc4c3)C/C=C/C[C@H](Cc3ccc4ccccc4c3)C(=O)O[C@@H]12,0.72,0.397,0.705,-0.268,0.575,-1,0.688 (inactive),-0.381,-0.135,-2.52 (inactive)
CCCCC(=C=CC[C@@H](O)c1ccc(CO)o1)CCO,1.48,-0.186,0.376,-0.277,0.275,0.761,0.618 (inactive),0.0267,0.321,1.28 (inactive)
CN(C)CCCC[C@@H]1NC(=O)[C@H]2C[C@@H](C(=O)NCCCCCN)[C@@H](c3cccc(OCCO)c3)N2C1=O,0.227,0.167,-0.42,-1.44,0.537,1.28,1.18 (inactive),0.51,1.26,0.123 (inactive)
COCCCNC(=O)[C@@]1(Cc2ccccc2)N=C(c2ccc(OCCCO)cc2)O[C@H]1c1ccccc1CN=[N+]=[N-],0.925,-0.703,0.941,-0.0943,-1.75,1.31,0.571 (inactive),-1.26,-0.918,-0.484 (inactive)
C#CCOc1ccc(C[C@@H](C(=O)OC)N(CC#C)[C@@H](/C=C/C2CC2)[C@H](O)Cc2ccccc2)cc1,-1.05,-0.303,-2.42,-2.3,-2.19,-1.15,-0.00867 (inactive),-0.79,-0.524,0.313 (inactive)
O=C(O)C1N=C(c2ccc(OCCCO)cc2)N(c2ccccc2)O1 (stereo not given),-0.906,0.135,-0.0572,0.569,-0.547,-0.142,0.663 (inactive),-1.22,-0.228,0.417 (inactive)
O=C1[C@H]2C=C(Br)[C@H](C[C@@H]2OCCCCCCO)[C@@]12CO2,-0.141,-0.572,-0.339,-1.04,0.206,-1.59,-0.253 (inactive),-0.601,-0.0629,-0.247 (inactive)
CC(c1ccccc1)C(O)C1C=CC2C(=O)N(C)C(=O)C2N1NC(=O)OC(C)(C)C (stereo not given),-0.431,0.173,-0.527,-0.391,-0.347,-0.741,-0.439 (inactive),-0.104,0.772,0.866 (inactive)
COC(=O)[C@@]1(Cc2ccccc2)[C@H]2c3cc(C(=O)N(C)C)n(Cc4ccc(OC)c(OC)c4)c3C[C@H]2CN1C(=O)c1ccccc1,-1.29,-0.24,0.148,-1.42,-2.64,0.811,-1.12 (inactive),-0.706,-1.14,-1.2 (inactive)
O=C1C2C=CC(C(O)COCc3ccccc3)N(Nc3ccc([N+](=O)[O-])cc3)C2C(=O)N1c1ccccc1 (stereo not given),-0.26,0.619,-0.617,-0.105,-0.0326,-1.26,-1.67 (inactive),-0.25,-1.01,0.315 (inactive)
C=C(CCCC)/C(=C/C[C@H](OC(C)=O)c1ccccc1OCCO)c1cnc2ccccc2c1,0.615,-0.466,0.0984,-3.37,-2.83,1.14,-1.26 (inactive),-0.247,-0.172,-0.344 (inactive)
C=CC[C@]1(C(N)=O)N=C(c2ccc(OCCCO)cc2)O[C@H]1c1ccccc1,0.354,0.464,-0.717,-0.519,-0.111,-0.579,-1.09 (inactive),-0.414,0.13,-0.0187 (inactive)
CCCC1(C(=O)OC)C=C2C(=C(c3ccccc3)C(=O)C2C)CN1 (stereo not given),-1,-0.446,-0.5,0.136,-1.14,0.0027,-1.23 (inactive),-0.198,-0.949,-0.42 (inactive)
O=C1O[C@H](c2ccccc2)[C@H](c2ccccc2)N2[C@H]1[C@@H](C(=O)NC[C@H](O)c1ccccc1)[C@]1(C(=O)Nc3ccc(C#CC4=CCCCC4)cc31)[C@H]2c1ccccc1OCCO,-2.45,-0.406,-3.88,-3.28,-4.23,-2.22,1.26 (inactive),-1.09,-1.79,-3.3 (inactive)
